{"source": "paper doi:10.1101/2024.03.05.583629"}
{"target": "pT7_6His-AlfaTag-HOXD13 (human, UniProt P35453 263-343)", "sequence (P35453 263-343)": "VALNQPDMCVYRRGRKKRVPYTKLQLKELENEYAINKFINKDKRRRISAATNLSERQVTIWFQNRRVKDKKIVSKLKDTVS", "assay": "PADIT-seq", "conditions": "dsDNA, one strand shown", "units": {"binding signal": "log2FC"}}
{"sequence": "CTCGAGGATATCAAGATCTGGCCTCGGCCGCGTGCGCGGAACCTCTAGCTAGCCGACTCACTATAGGGATAATCGCCCTGAGCAAAGACC", "binding signal": "-0.99 ± 0.127"}
{"sequence": "CTCGAGGATATCAAGATCTGGCCTCGGCTATGTAAAAGGAACCTCTAGCTAGCCGACTCACTATAGGGATAATCGCCCTGAGCAAAGACC", "binding signal": "1.05 ± 0.102"}
{"sequence": "CTCGAGGATATCAAGATCTGGCCTCGGCGTTTTATCGGGAACCTCTAGCTAGCCGACTCACTATAGGGATAATCGCCCTGAGCAAAGACC", "binding signal": "1.63 ± 0.0875"}
{"sequence": "CTCGAGGATATCAAGATCTGGCCTCGGCTGTCCACGCGGAACCTCTAGCTAGCCGACTCACTATAGGGATAATCGCCCTGAGCAAAGACC", "binding signal": "-0.737 ± 0.124"}
{"sequence": "CTCGAGGATATCAAGATCTGGCCTCGGCTACTGGGCGGGAACCTCTAGCTAGCCGACTCACTATAGGGATAATCGCCCTGAGCAAAGACC", "binding signal": "-1.09 ± 0.112"}
{"sequence": "CTCGAGGATATCAAGATCTGGCCTCGGCTGCGTAAAAGGAACCTCTAGCTAGCCGACTCACTATAGGGATAATCGCCCTGAGCAAAGACC", "binding signal": "1.22 ± 0.0881"}
{"sequence": "CTCGAGGATATCAAGATCTGGCCTCGGCCTTTTACGTGGAACCTCTAGCTAGCCGACTCACTATAGGGATAATCGCCCTGAGCAAAGACC", "binding signal": "2.16 ± 0.0717"}
{"sequence": "CTCGAGGATATCAAGATCTGGCCTCGGCGTTTTACGAGGAACCTCTAGCTAGCCGACTCACTATAGGGATAATCGCCCTGAGCAAAGACC", "binding signal": "3.47 ± 0.133"}
{"sequence": "CTCGAGGATATCAAGATCTGGCCTCGGCTGACCACGCGGAACCTCTAGCTAGCCGACTCACTATAGGGATAATCGCCCTGAGCAAAGACC", "binding signal": "-1.02 ± 0.112"}
{"sequence": "CTCGAGGATATCAAGATCTGGCCTCGGCCTAATAAAAGGAACCTCTAGCTAGCCGACTCACTATAGGGATAATCGCCCTGAGCAAAGACC", "binding signal": "3.06 ± 0.0911"}
